Among all 360,000 compounds or so, about 11,000 (3.1%) were called active. Inconclusive results (about 4%) are left out. Calls follow the shape of the dose curve; as a rule, active = well fitted inhibition curve with a large enough effect; inconclusive = small, poorly fitted or top-dose-only effect; inactive = no such curve, though single readings can be large or run the other way. The entries come from a sample that favours actives as a whole. A call without a number means that no potency is given here.
The molecules below were run against Schistosoma mansoni thioredoxin glutathione reductase (TGR) (UniProt Q962Y6) (assay: qHTS Assay for the Inhibitors of Schistosoma Mansoni Peroxiredoxins). Settings: purified TGR, DTNB reduction, TNB absorbance 405 nm; series mostly up to 114 µM.
Procedure, shortened: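 Kinetic colorimetric format: TGR-catalysed, NADPH-driven DTNB reduction monitored via TNB absorbance. Enzyme dispensed at 20 nM; compound exposure 15 min at room temperature before reaction start.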
Also: nearly all actives have a fitted effect of over 60% in size.
Potency is read from the fitted curve at half-maximal effect.

| Structure (SMILES) | Potency |
| --- | --- |
| O=C(CSc1oc(-c2ccco2)nc1S(=O)(=O)c1ccc(Cl)cc1)c1ccccc1 | inactive |
| CCOc1ccc(CC(=O)NCCc2csc3nc(-c4ccccc4F)nn23)cc1 | inactive |
| COc1ccc(NC(=O)CCC(=O)Nc2cc(OC)c(NC(=O)c3ccco3)cc2OC)c(OC)c1 | inactive |
| Cc1nnc(NC(=O)C(c2ccccc2)c2ccccc2)s1 | inactive |
| O=C(COC(=O)c1cccs1)NCc1cccs1 | inactive |
| O=S(=O)(Nc1ccc2nc(-c3ccco3)[nH]c2c1)c1ccccc1 | 10 µM (active) |
| CCOC(=O)c1cc2c(=O)n3ccccc3nc2n(CCCOC)c1=NC(=O)C(C)(C)Oc1ccc(Cl)cc1 | inactive |
| CN(C)c1cccc(C(=O)Nc2nc3ccc(S(=O)(=O)NC(C)(C)C)cc3s2)c1 | inactive |
| COc1ccc(NC(=O)CSc2nnc(-c3nnn(-c4ccc(F)cc4)c3C)o2)cc1 | inactive |
| CC1Cc2cc(/C(O)=C3\C(=O)C(=O)N(CCN4CCOCC4)C3c3ccccc3F)ccc2O1 (stereo not given) | inactive |
| COc1ccc(C2NC(=O)c3ccccc3N2)cc1 (stereo not given) | inactive |
| CC(=O)Nc1ccc(S(=O)(=O)NC2(C(F)(F)F)C(=O)Nc3c2c(=O)[nH]c(=O)n3Cc2ccccc2)cc1 (stereo not given) | inactive |
| CCC1=C/C(=C\c2ccc3c(c2)OCO3)C(=O)S1 | 28.2 µM (active) |
| CC(C)=C1C2CCC1C1C(=O)N(NC(=O)c3ccco3)C(=O)C21 (stereo not given) | inactive |
| O=C(N/N=C/c1ccco1)c1csc2c1CCCC2 | 44.7 µM (active) |
| COc1ccc(N2CCN(S(=O)(=O)c3ccc4c(c3)NC(=O)C(C)C(=O)N4)CC2)cc1 (stereo not given) | inactive |
| Cc1cc(=O)n2[nH]c(-c3cccc(Cl)c3)cc2n1 | inactive |
| COc1cc(C(=O)N2CCN(C(=O)COc3cccc(C)c3)CC2)cc(OC)c1OC | inactive |
| COc1ccc(S(=O)(=O)NC(CC(=O)NCc2ccccc2OC)c2ccco2)cc1 (stereo not given) | inactive |
| Cc1[nH]c(=O)c(C(=O)/C=C/c2ccccc2)c2c1CCCC2 | 35.5 µM (active) |
| COc1ccc(C(=O)COC(=O)CCCC(=O)Nc2cc(C(F)(F)F)ccc2Cl)cc1 | inactive |
| CCOc1ccc(NC(=O)c2c(NC(=O)Cc3ccccc3)sc3c2CCC(C)C3)cc1 (stereo not given) | inactive |

| Structure (SMILES) | Potency |
| --- | --- |
| O=C(CSc1nccn1C1CCCC1)Nc1cc(C(F)(F)F)ccc1Cl | inactive |
| CCN(CC)CCN1C(=O)C(=O)/C(=C(/O)c2ccc(OC)c(OC)c2)C1c1ccccn1 (stereo not given) | inactive |
| Cc1ccc(C2CCN(C(=O)c3cnn(-c4ccccc4Cl)c3C3CCN(C(=O)OC(C)(C)C)CC3)C2)cc1 (stereo not given) | inactive |
| Cc1ccc(-c2nc3ccccn3c2Nc2c(C)cccc2C)o1 | inactive |
| Cc1ccc(NC(=O)c2oc3ccccc3c2NC(=O)Cc2cccs2)cc1 | inactive |
| CC(C)c1ccc(NS(=O)(=O)c2ccc3[nH]cc(C(=O)NC4CCCC4)c(=O)c3c2)cc1 | inactive |
| C=CCn1c(SCC(=O)NC(=O)Cc2ccccc2)nc2ccccc2c1=O | 89.1 µM (active) |
| O=[N+]([O-])c1cc(S(=O)(=O)N2CCCC2)ccc1NN=C1CCCC1 | inactive |
| CCOc1ccc(-c2cc(C)n3nc(C(=O)Nc4ccc(C)c(C)c4)cc3n2)cc1 | inactive |
| COc1ccc(N2C(=O)/C(=C/c3ccco3)C(=O)NC2=S)cc1 | 14.1 µM (active) |
| CCOc1ccccc1N(CC)C(=O)Nc1cn(C)c(=O)c2ccccc12 | inactive |
| COC(=O)c1ccccc1NC(=O)C(Cc1ccccc1)N1Cc2ccccc2C1=O (stereo not given) | inactive |
| COc1ccc(NC(=O)COc2ccc(C(=O)OCC(=O)N(C)C3CCS(=O)(=O)C3)cc2OC)cc1 (stereo not given) | inactive |
| O=C(CC1C(=O)N(c2ccccc2)C(=O)N1CCc1cccs1)Nc1ccc(F)cc1 (stereo not given) | inactive |
| O=C(NC(=S)NC1CCCCC1)c1ccc(Cl)cc1 | inactive |
| NC(=O)c1ccsc1NC(=O)c1ccco1 | 44.7 µM (active) |
| CCCn1c2ccccc2c2cnn(CC(=O)N(C)c3ccccc3CC)c(=O)c21 | inactive |
| CCc1ccc(NC(=O)NC(C)c2ccc3c(c2)OCO3)cc1 (stereo not given) | inactive |
| Cc1ccc2nc(N3CCN(c4cccc(Cl)c4)CC3)c3nnnn3c2c1 | inactive |
| CCOc1ccccc1NC(=O)C1CCCN(S(=O)(=O)c2cn(C)cn2)C1 (stereo not given) | inactive |
| COCCCn1c(CCC(=O)O)ccc1-c1ccc(F)cc1 | 44.7 µM (active) |
| Cc1ccc2nc(SCC(=O)N3CCN(c4ccccc4)CC3)nc(=O)n2c1 | 50.1 µM (active) |

| Structure (SMILES) | Potency |
| --- | --- |
| COCCCNC(=O)C1CC(=O)N(CCc2ccc(F)cc2)C1 (stereo not given) | inactive |
| Cc1ccc(C)c(Nc2nnc(-c3ccc(C)c(S(=O)(=O)N4CCCCC4)c3)c3ccccc23)c1 | inactive |
| Cc1ccc(N2C(=O)CC(N3CCSCC3)C2=O)c(C)c1 (stereo not given) | 50.1 µM (active) |
| Cc1ccc(C)c(NC(=O)C2CCCN(S(=O)(=O)c3cn(C)cn3)C2)c1 (stereo not given) | inactive |
| Cc1nn(CC(=O)NCc2ccccn2)c(C)c1[N+](=O)[O-] | inactive |
| CCOC(=O)C1CCCN(C(=O)c2cncc(Br)c2)C1 (stereo not given) | inactive |
| CCOC(=O)CSc1nc(C)c(Oc2ccc(Cl)cc2Cl)c(=O)[nH]1 | inactive |
| Cc1cc(C)n(CCNC(=O)CC2C(=O)NCCN2Cc2ccc(C)o2)n1 (stereo not given) | 39.8 µM (active) |
| COc1ccc(NC(=O)CN(C)C(=O)c2cc(-c3ccc(C)o3)nc3ccccc23)cc1 | 28.2 µM (active) |
| COc1cccc(N2CCN(C3CC(=O)N(c4ccc(Cl)cc4)C3=O)CC2)c1 (stereo not given) | 39.8 µM (active) |
| O=C(O)c1ccc2c(c1)N(Cc1ccc(F)cc1)C(=O)c1ccccc1S2=O (stereo not given) | inactive |
| O=C(Nc1nc(-c2ccco2)c(-c2ccco2)s1)c1ccco1 | 7.94 µM (active) |
| CCn1cc(C(=O)NCc2ccc(C)cc2)c(=O)c2cc(S(=O)(=O)N3CCc4ccccc4C3)ccc21 | inactive |
| CCOC(=O)C1(C)NC(c2ccco2)C2C(=O)N(c3ccccc3)C(=O)C21 (stereo not given) | inactive |
| COc1ccc(OC)c(NC(=O)Cc2cccs2)c1 | inactive |
| Clc1ccc2c(c1)C1=C(C(c3ccncc3)O2)C(c2ccc(Br)cc2)n2ncnc2N1 (stereo not given) | inactive |
| CCOc1ccc(-c2nc(C)sc2CC(=O)O)cc1 | inactive |
| Cc1cccc(N2CCN(C(=O)c3ccc4c(c3)CCN4S(=O)(=O)c3ccccc3)CC2)c1C | inactive |
| Cc1ccc2nc3c(cc(C(=O)NC4CCCCC4)c(=N)n3C(C)C)c(=O)n2c1 | inactive |
| O=C(CSc1nc2ccccc2c(=O)n1CCCO)NC1CC1 | inactive |
| CCCCn1c(=O)c2oc3ccccc3c2n(CC(=O)Nc2ccccc2OC)c1=O | inactive |
